About 79,000 compounds went through this panel and 15% of them were active in at least one assay; those are over-represented in the sample as a whole. Unmarked numbers belong to inactive results. Activity calls are given as the source filed them. No stated cut-off is given here; in the data, active means growth inhibition above about 70%; inactive means the rest.
Columns and labels:
[1] = NCI Yeast Anticancer Drug Screen. Data for the rad50 strain (AID 155);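 further: 0% = growth of vehicle-only cultures of the same strain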; details: S. cerevisiae rad50 strain growth inhibition, stronger effect = higher value
Method in brief: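 DNA repair mutant yeast, compound exposure, growth read-out; inhibition is taken relative to vehicle.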

[2] = NCI Yeast Anticancer Drug Screen. Data for the mec2-1 strain (AID 157); details: S. cerevisiae mec2-1 strain, stronger effect = higher value
Method in brief: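 Yeast mec2-1 mutant treated with compound. Readout: growth inhibition vs vehicle controls.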

[3] = NCI Yeast Anticancer Drug Screen. Data for the sgs1 mgt1 strain (AID 161);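 further: 0% = growth of cultures given vehicle only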; details: S. cerevisiae sgs1 mgt1 strain, stronger effect = higher value
Method in brief: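 Read-out: growth inhibition vs vehicle controls. Cells: mutant yeast strain deficient in DNA damage repair.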

[4] = NCI Yeast Anticancer Drug Screen. Data for the cln2 rad14 strain (AID 165);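 further: 0% = growth equal to vehicle treated cultures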; details: S. cerevisiae cln2 rad14 strain, stronger effect = higher value
Method in brief: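 cln2 rad14 yeast strain; compound exposure; growth inhibition read vs vehicle controls.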

[5] = NCI Yeast Anticancer Drug Screen. Data for the bub3 strain (AID 167); details: S. cerevisiae bub3 mutant strain, stronger effect = higher value
Method in brief: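 In this screen, a yeast mutant lacking normal mitotic checkpoint function is challenged with compound. Relative growth versus vehicle gives the inhibition value.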

[6] = NCI Yeast Anticancer Drug Screen. Data for the mlh1 rad18 strain (AID 175); details: S. cerevisiae mlh1 rad18 strain growth inhibition, stronger effect = higher value
Method in brief: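 Yeast w/ defined DNA-repair lesions; compound exposure; growth vs vehicle controls → % inhibition.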

[7] = at 5.0 µM (retest, dose inferred, filed as 0.5)
[8] = at 50.0 µM (retest, dose inferred, filed as 5.0)

Compound	growth inhibition [1, 7]	growth inhibition [1, 8]	growth inhibition ([1]; at 50.0 µM)	growth inhibition [2, 7]	growth inhibition [2, 8]	growth inhibition ([2]; at 50.0 µM)	growth inhibition [3, 7]	growth inhibition [3, 8]	growth inhibition ([3]; at 50.0 µM)	growth inhibition [4, 7]	growth inhibition [4, 8]	growth inhibition ([4]; at 50.0 µM)	growth inhibition [5, 7]	growth inhibition [5, 8]	growth inhibition ([5]; at 50.0 µM)	growth inhibition [6, 7]	growth inhibition [6, 8]	growth inhibition ([6]; at 50.0 µM)
BrC1(c2ccccc2)C[n+]2c(-c3ccccc3)cc(-c3ccccc3)cc2-c2ccccc21 (configuration not stated)	95% (active)	99% (active)	89.8% (active)	96% (active)	99% (active)	91.5% (active)	97% (active)	98% (active)	91.2% (active)	95% (active)	99% (active)	91.2% (active)	37%	98% (active)	89.4% (active)	97% (active)	99% (active)	91% (active)
CC(=O)Sc1ccccc1C(=O)NCc1ccc(Cl)cc1	2%	97% (active)	97.8% (active)	-8%	98% (active)	99% (active)	2%	97% (active)	97.8% (active)	-12%	94% (active)	98.5% (active)	0%	96% (active)	98.5% (active)	13%	96% (active)	98.7% (active)
CC(C)C(=O)c1ccc2ccccc2c1O	-1%	1%	21.4%	2%	-1%	-9.8%	-13%	-8%	4.35%	3%	0%	12.2%	5%	6%	0.5%	-1%	1%	1.05%
CCCCc1ccc2nccc(N/N=C/c3ccc(OC)c4ccccc34)c2c1	1%	91% (active)	80% (active)	-27%	89% (active)	69.3%	2%	94% (active)	76.7% (active)	-2%	73% (active)	62.4%	-4%	90% (active)	79% (active)	1%	88% (active)	90.1% (active)
NC1=NC(c2ccccc2)CC(c2cc(Cl)cc(Br)c2O)=N1 (configuration not stated)	0%	25%	35.1%	-3%	19%	13.4%	-1%	42%	10.7%	0%	22%	16.2%	-1%	34%	-0.8%	-3%	46%	28.9%
CCCCCCCCCCCCC1N=C(N)N2CCCC2=C1C(=O)OC (configuration not stated)	82% (active)	99% (active)	89.2% (active)	99% (active)	99% (active)	91.5% (active)	69%	99% (active)	87.4% (active)	100% (active)	99% (active)	90.5% (active)	99% (active)	99% (active)	90.4% (active)	99% (active)	99% (active)	84.7% (active)
NC1=C(O)C(=O)C(c2c3ccccc3cc3ccccc23)O1 (configuration not stated)	16%	98% (active)	98.2% (active)	17%	98% (active)	98% (active)	8%	98% (active)	97.8% (active)	7%	95% (active)	95.9% (active)	16%	98% (active)	97.3% (active)	4%	98% (active)	97.5% (active)
CC1(C)S[C@@H]2[C@H](N3C(=O)c4ccccc4C3=O)CN2[C@H]1NC(=O)N[C@@H]1N2C[C@@H](N3C(=O)c4ccccc4C3=O)[C@H]2SC1(C)C	0%	18%	39.6%	-4%	43%	63.8%	-2%	20%	43%	-6%	44%	23.2%	4%	93% (active)	92.8% (active)	-2%	36%	70.8% (active)
COc1ccc(Cc2nc3ccccc3s2)cc1OC	42%	98% (active)	90.3% (active)	39%	99% (active)	92.8% (active)	61%	99% (active)	93.7% (active)	42%	97% (active)	91.9% (active)	51%	99% (active)	92.6% (active)	73% (active)	99% (active)	91.8% (active)

Source: PubChem BioAssay (NCI)
